Source: PubChem
This is a sample that favours compounds with a hit; in the whole collection about 4.1% have one here.
LMP1 NFkB inh: EBV LMP1-driven NF-kappaB luciferase reporter inhibitors, primary screen, cell-based, luminescence, single point. AID 504558, 2011. actives 0.69% (n = 350,000). LMP1-induced NF-kappaB luciferase reporter cells. inhibition, % at 12.5 µM; in the data active = inhibition above about 41%; inconclusive = no clear call, values can overlap the other calls;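 also: 0% = neutral control wells and 100% = reference inhibitor control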
TROY signal inh: inhibitors of TROY-driven NF-kB signaling, primary screen, Q293 LMP1-TROYcd cells, NF-kB luciferase, uHTS; Q293 LMP1-TROYcd NF-kB luciferase reporter, 4 h; inhibition, % at 10 µM; actives 0.98% (n = 360,000);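 active = compounds whose plate-normalised and pattern-corrected inhibition of the luciferase reporter signal at the single screening dose is 50% or more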
MITF TRPM1 inh: inhibitors of MITF-dependent TRPM1 promoter reporter, primary screen, cell-based, SK-MEL-5, single point, luciferase; SK-MEL-5 TRPM1 promoter luciferase, 24 h; inhibition, % at 12.5 µM; actives 0.83% (n = 330,000); AID 488899, 2010;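 active = mean inhibition across replicates of 60% or more, whatever share of single replicates reaches that level; inconclusive = some that reach 60%, reason not given; inactive = mean inhibition across replicates below 60%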
Peg3 prom inh: Peg3 promoter-driven luciferase inhibitors, primary screen, cell-based, HeLa, luciferase luminescence; HeLa PEG-Prom luciferase reporter, overnight; inhibition, % at 20 µM; actives 1.7% (n = 360,000);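 active = inhibition of at least 50% at 20 µM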
Shn3 3UTR inh: reduction of Shn3 3'UTR firefly luciferase signal, primary screen, Schnurri-3 inhibitor project, cell-based, Clone20 osteoblasts, set 2. Clone20 osteoblast Shn3 3'UTR firefly luciferase, 24 h. inhibition, % at 12.5 µM. actives 0.52% (n = 360,000);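 active = mean inhibition of at least 75% with every replicate also reaching 75%; inconclusive = mean inhibition at least 75% but some replicate below; inactive = mean inhibition below 75%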;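 also: 0% = median of neutral control wells and 100% = pilot-screen positive control compound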
TWEAK-Fn14 inh: inhibitors of TWEAK-Fn14 signaling, primary screen, luciferase reporter cells, uHTS; inhibition, % at 10 µM; AID 1159606, 2016; TWEAK-stimulated Fn14 reporter cells, luciferase luminescence, 8 h; actives 2% (n = 360,000); in the data active = inhibition above about 50%
The depositor's hits bear a star.

Results for Cc1ccc(N(CC(=O)Nc2ccc3c(c2)OCCO3)S(=O)(=O)c2c(C)n[nH]c2C)cc1 ?
LMP1 NFkB inh: 2; TROY signal inh: -2; MITF TRPM1 inh: -2; Peg3 prom inh: -5; Shn3 3UTR inh: 20; TWEAK-Fn14 inh: 26

What do the screens show for `CCC1CCCCN1S(=O)(=O)c1ccc(C(=O)Nc2nnc(C3=COCCO3)o2)cc1` (stereo not drawn)?
LMP1 NFkB inh: 1; TROY signal inh: -5; MITF TRPM1 inh: 15; Peg3 prom inh: 24; Shn3 3UTR inh: -4; TWEAK-Fn14 inh: 8

What do the screens show for `Cn1cnc([N+](=O)[O-])c1Oc1cccc2ccccc12`?
LMP1 NFkB inh: -9; TROY signal inh: 26; MITF TRPM1 inh: 49; Peg3 prom inh: 0; Shn3 3UTR inh: -13; TWEAK-Fn14 inh: 50*

How did Cc1cccc(-n2ccc(=O)c(C(=O)Nc3ccc(S(=O)(=O)N4CCOCC4)cc3)n2)c1 do in these assays?
LMP1 NFkB inh: -1; TROY signal inh: 12; MITF TRPM1 inh: -6; Peg3 prom inh: -8; Shn3 3UTR inh: 18; TWEAK-Fn14 inh: -27

How did COC(=O)c1c(C(=O)OC)c(-c2cccc(Cl)c2)n2c1CS(=O)(=O)C2 do in these assays?
LMP1 NFkB inh: 8; TROY signal inh: 16; MITF TRPM1 inh: -2; Peg3 prom inh: 11; Shn3 3UTR inh: 6; TWEAK-Fn14 inh: 6

How did CCOc1ccc(/C(O)=C2/C(=O)C(=O)N(c3ccccn3)C2c2ccc(F)cc2)c(C)c1 (stereo not drawn) do in these assays?
LMP1 NFkB inh: -6; TROY signal inh: -3; MITF TRPM1 inh: -2; Peg3 prom inh: -7; Shn3 3UTR inh: -24; TWEAK-Fn14 inh: 0

How did Cc1cccc(C)c1OCc1cc(C(=O)N2CCN(c3ccc(F)cc3)CC2)no1 do in these assays?
LMP1 NFkB inh: -22; TROY signal inh: -17; MITF TRPM1 inh: -73; Peg3 prom inh: -409; Shn3 3UTR inh: -59; TWEAK-Fn14 inh: 8

What do the screens show for `Cc1ccc(C(=O)Oc2cc(N)n(S(=O)(=O)c3ccc(F)cc3)n2)cc1`?
LMP1 NFkB inh: -2; TROY signal inh: 44; MITF TRPM1 inh: 7; Peg3 prom inh: 10; Shn3 3UTR inh: 6; TWEAK-Fn14 inh: 79*

How did Cc1nnc(SCC(=O)NC2CCCCC2)[nH]c1=O do in these assays?
LMP1 NFkB inh: 8; TROY signal inh: 6; MITF TRPM1 inh: -1; Peg3 prom inh: -6; Shn3 3UTR inh: -2; TWEAK-Fn14 inh: -22

Results for CC(=O)CSc1nc2cc3c(cc2cc1C#N)OCCO3 ?
LMP1 NFkB inh: -11; TROY signal inh: 40; MITF TRPM1 inh: 24; Peg3 prom inh: -92; Shn3 3UTR inh: 39; TWEAK-Fn14 inh: 84*

What do the screens show for `O=C(C1CC(=O)N(c2ccccc2)C1)N1CCN(c2ccc(F)cc2)CC1` (stereo not drawn)?
LMP1 NFkB inh: 6; TROY signal inh: 13; MITF TRPM1 inh: 5; Peg3 prom inh: 10; Shn3 3UTR inh: 5; TWEAK-Fn14 inh: 5

What do the screens show for `COc1ccccc1NC(=O)/C(=C\c1cccnc1)NC(=O)c1ccc(C)cc1`?
LMP1 NFkB inh: 17; TROY signal inh: 4; MITF TRPM1 inh: -2; Peg3 prom inh: 13; Shn3 3UTR inh: 2; TWEAK-Fn14 inh: 61*

Results for Cn1cc(C(=O)N/N=C/c2ccc(Br)c([N+](=O)[O-])c2)c2ccccc21 ?
TROY signal inh: 18; Peg3 prom inh: 52*; Shn3 3UTR inh: 1; TWEAK-Fn14 inh: 14

How did Cc1cccc(NC(=O)c2ccc3c(c2)OCCO3)c1 do in these assays?
LMP1 NFkB inh: 9; TROY signal inh: 3; MITF TRPM1 inh: -4; Peg3 prom inh: -66; Shn3 3UTR inh: -13; TWEAK-Fn14 inh: 36

How did COc1cc(/C=N\NC(=O)c2ccc(C)nc2)ccc1OC(=O)c1cccc(F)c1 do in these assays?
LMP1 NFkB inh: 0; TROY signal inh: 15; MITF TRPM1 inh: -7; Peg3 prom inh: -29; Shn3 3UTR inh: -20; TWEAK-Fn14 inh: 72*

How did COc1ccc(-n2ncc3c2CC(C)(C)CC3NC(=O)CCN2CCCCC2=O)cc1 (stereo not drawn) do in these assays?
LMP1 NFkB inh: -5; TROY signal inh: -5; MITF TRPM1 inh: 1; Peg3 prom inh: 4; Shn3 3UTR inh: -11; TWEAK-Fn14 inh: 10

How did COc1ccc(-c2oc3ncn(CCN4CCOCC4)c(=N)c3c2-c2ccc(OC)cc2)cc1 do in these assays?
LMP1 NFkB inh: 2; TROY signal inh: -16; MITF TRPM1 inh: -6; Peg3 prom inh: 39; Shn3 3UTR inh: 19; TWEAK-Fn14 inh: -7

What do the screens show for `OC[C@H]1OC(O)[C@H](O)[C@@H](O)[C@H]1O` (stereo partly drawn)?
LMP1 NFkB inh: 56*; TROY signal inh: 7; MITF TRPM1 inh: -5; Peg3 prom inh: 8; Shn3 3UTR inh: -1; TWEAK-Fn14 inh: 3

What do the screens show for `O=C(C=Cc1ccco1)c1ccc2ccccc2c1`?
LMP1 NFkB inh: -12; TROY signal inh: 1; MITF TRPM1 inh: -56; Peg3 prom inh: -256; Shn3 3UTR inh: 95*; TWEAK-Fn14 inh: 27

Results for Cn1cc(S(=O)(=O)N2CCc3ccccc32)cc1C(=O)NC(C)(C)C ?
LMP1 NFkB inh: 13; TROY signal inh: 22; MITF TRPM1 inh: 29; Peg3 prom inh: 2; Shn3 3UTR inh: 89*; TWEAK-Fn14 inh: 6

What do the screens show for `CCOC(=O)c1c(C2CC2)csc1NC(=O)COC(=O)c1ccc[n+]([O-])c1`?
LMP1 NFkB inh: 1; TROY signal inh: -1; MITF TRPM1 inh: -2; Peg3 prom inh: -7; Shn3 3UTR inh: 8; TWEAK-Fn14 inh: -9

How did CC(CCc1ccco1)N(C)S(=O)(=O)c1csc(C(N)=O)c1 (stereo not drawn) do in these assays?
LMP1 NFkB inh: 52*; TROY signal inh: 12; MITF TRPM1 inh: -9; Peg3 prom inh: 15; Shn3 3UTR inh: 3; TWEAK-Fn14 inh: -12

How did Cc1nn(-c2ccccc2)c2[nH]c(=O)c(CNc3ccc4c(c3)OCCO4)cc12 do in these assays?
LMP1 NFkB inh: 2; TROY signal inh: 66*; MITF TRPM1 inh: 0; Peg3 prom inh: -72; Shn3 3UTR inh: 30; TWEAK-Fn14 inh: 58*

What do the screens show for `CCCn1c(N)c(N(CCOC)C(=O)CCC2CCCCC2)c(=O)[nH]c1=O`?
LMP1 NFkB inh: -3; TROY signal inh: -5; MITF TRPM1 inh: 2; Peg3 prom inh: -10; Shn3 3UTR inh: -20; TWEAK-Fn14 inh: -19

What do the screens show for `N#Cc1cnc(Nc2nc3ccccc3o2)nc1-c1ccccc1`?
LMP1 NFkB inh: -13; TROY signal inh: 7; MITF TRPM1 inh: -9; Peg3 prom inh: -29; Shn3 3UTR inh: -28; TWEAK-Fn14 inh: -3

Results for COc1ccccc1N1CCN(Cc2ccc(OC)c(OC)c2OC)CC1 ?
LMP1 NFkB inh: 5; TROY signal inh: 5; MITF TRPM1 inh: -2; Peg3 prom inh: 2; Shn3 3UTR inh: 19; TWEAK-Fn14 inh: -17
